Test [1] addresses pT7_6His-AlfaTag-HOXD13 (human, UniProt P35453 263-343). The test is described as follows: PADIT-seq. As to conditions: dsDNA, one strand shown.
Test [2] concerns the target pT7_6His-AlfaTag-ZIF268 (human, UniProt P18146 335-423). The test is described as follows: PADIT-seq. The note with it: dsDNA, one strand shown.

Chain of pT7_6His-AlfaTag-HOXD13 (P35453 263-343): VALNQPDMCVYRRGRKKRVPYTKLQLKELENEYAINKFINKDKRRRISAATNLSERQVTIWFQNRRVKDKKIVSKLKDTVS

On to “CTCGAGGATATCAAGATCTGGCCTCGGCATATTAAAAGGAACCTCTAGCTAGCCGACTCACTATAGGGATAATCGCCCTGAGCAAAGACC”, for which the values for the binding signal in test [1] and in test [2] were 2.69 ± 0.07 log2FC and 0.0247 ± 0.0768 log2FC, respectively.
As to “CTCGAGGATATCAAGATCTGGCCTCGGCCGATGGGCGGGAACCTCTAGCTAGCCGACTCACTATAGGGATAATCGCCCTGAGCAAAGACC”, the values for the binding signal in test [1] and in test [2] were -1.02 ± 0.115 log2FC and 0.00701 ± 0.0902 log2FC, respectively.
The like results for “CTCGAGGATATCAAGATCTGGCCTCGGCGCCCCACGCGGAACCTCTAGCTAGCCGACTCACTATAGGGATAATCGCCCTGAGCAAAGACC” were, in that order, -0.996 ± 0.127 log2FC and 0.0171 ± 0.103 log2FC.
In the case of “CTCGAGGATATCAAGATCTGGCCTCGGCAGTTGGGCGGGAACCTCTAGCTAGCCGACTCACTATAGGGATAATCGCCCTGAGCAAAGACC”, the binding signal in test [1] was -0.843 ± 0.104 log2FC; in test [2] it was 0.102 ± 0.086 log2FC.
As to “CTCGAGGATATCAAGATCTGGCCTCGGCCTTTTACGAGGAACCTCTAGCTAGCCGACTCACTATAGGGATAATCGCCCTGAGCAAAGACC”, the binding signal in test [1] was determined as 3.52 ± 0.0778 log2FC; in test [2], 0.0308 ± 0.0876 log2FC.
The like results for “CTCGAGGATATCAAGATCTGGCCTCGGCATATGGGCGGGAACCTCTAGCTAGCCGACTCACTATAGGGATAATCGCCCTGAGCAAAGACC” were, in that order, -0.745 ± 0.103 log2FC and 0.0376 ± 0.0849 log2FC.
Taken in the same sequence, the figures for “CTCGAGGATATCAAGATCTGGCCTCGGCCAAGTAAAAGGAACCTCTAGCTAGCCGACTCACTATAGGGATAATCGCCCTGAGCAAAGACC” were 0.682 ± 0.11 log2FC and 0.0157 ± 0.107 log2FC.
Turning to “CTCGAGGATATCAAGATCTGGCCTCGGCCACATAAAAGGAACCTCTAGCTAGCCGACTCACTATAGGGATAATCGCCCTGAGCAAAGACC”, the binding signal in test [1] amounted to 2.6 ± 0.0844 log2FC; in test [2], 0.0607 ± 0.0948 log2FC.
Turning to “CTCGAGGATATCAAGATCTGGCCTCGGCATTTTAAGAGGAACCTCTAGCTAGCCGACTCACTATAGGGATAATCGCCCTGAGCAAAGACC”, the binding signal was 2.98 ± 0.0964 log2FC in test [1] and 0.0486 ± 0.104 log2FC in test [2].
On to “CTCGAGGATATCAAGATCTGGCCTCGGCACCATAAAAGGAACCTCTAGCTAGCCGACTCACTATAGGGATAATCGCCCTGAGCAAAGACC”, for which the binding signal in test [1] was found to be 2.69 ± 0.0753 log2FC; in test [2] it was 0.0345 ± 0.0841 log2FC.
The like results for “CTCGAGGATATCAAGATCTGGCCTCGGCGCGACAGCGGGAACCTCTAGCTAGCCGACTCACTATAGGGATAATCGCCCTGAGCAAAGACC” were, in that order, -1.04 ± 0.131 log2FC and 0.028 ± 0.102 log2FC.
The like results for “CTCGAGGATATCAAGATCTGGCCTCGGCCGCCAGCGCGGAACCTCTAGCTAGCCGACTCACTATAGGGATAATCGCCCTGAGCAAAGACC” were, in that order, -0.898 ± 0.171 log2FC and 0.462 ± 0.139 log2FC.
As for “CTCGAGGATATCAAGATCTGGCCTCGGCTCTCCACGCGGAACCTCTAGCTAGCCGACTCACTATAGGGATAATCGCCCTGAGCAAAGACC”, the binding signal in test [1] is -0.925 ± 0.119 log2FC.
As to “CTCGAGGATATCAAGATCTGGCCTCGGCCTATGGGCGGGAACCTCTAGCTAGCCGACTCACTATAGGGATAATCGCCCTGAGCAAAGACC”, the binding signal in test [1] was -0.949 ± 0.119 log2FC; in test [2] it was 0.0355 ± 0.0969 log2FC.
On to “CTCGAGGATATCAAGATCTGGCCTCGGCGACATAAAAGGAACCTCTAGCTAGCCGACTCACTATAGGGATAATCGCCCTGAGCAAAGACC”, for which the binding signal is 1.3 ± 0.0763 log2FC in test [1] and 0.00765 ± 0.0777 log2FC in test [2].
As to “CTCGAGGATATCAAGATCTGGCCTCGGCGCTTGGGCGGGAACCTCTAGCTAGCCGACTCACTATAGGGATAATCGCCCTGAGCAAAGACC”, the binding signal is -0.995 ± 0.12 log2FC in test [1] and 0.158 ± 0.0966 log2FC in test [2].
In the case of “CTCGAGGATATCAAGATCTGGCCTCGGCGAATTAAAAGGAACCTCTAGCTAGCCGACTCACTATAGGGATAATCGCCCTGAGCAAAGACC”, the values for the binding signal in test [1] and in test [2] were 1.47 ± 0.0704 log2FC and 0.0118 ± 0.0724 log2FC, respectively.
As to “CTCGAGGATATCAAGATCTGGCCTCGGCATTTTAGGGGGAACCTCTAGCTAGCCGACTCACTATAGGGATAATCGCCCTGAGCAAAGACC”, the binding signal in test [1] turned out to be 1.57 ± 0.105 log2FC; in test [2], 0.0683 ± 0.108 log2FC.
Taken in the same sequence, the figures for “CTCGAGGATATCAAGATCTGGCCTCGGCAGTTTAAAAGGAACCTCTAGCTAGCCGACTCACTATAGGGATAATCGCCCTGAGCAAAGACC” were 2.23 ± 0.0764 log2FC and 0.0518 ± 0.0805 log2FC.
Taken in the same sequence, the figures for “CTCGAGGATATCAAGATCTGGCCTCGGCAAACTAAAAGGAACCTCTAGCTAGCCGACTCACTATAGGGATAATCGCCCTGAGCAAAGACC” were -0.484 ± 0.203 log2FC and 0.0456 ± 0.191 log2FC.
The like results for “CTCGAGGATATCAAGATCTGGCCTCGGCCGCCGACGCGGAACCTCTAGCTAGCCGACTCACTATAGGGATAATCGCCCTGAGCAAAGACC” were, in that order, -0.893 ± 0.142 log2FC and 0.21 ± 0.115 log2FC.
As to “CTCGAGGATATCAAGATCTGGCCTCGGCAGGTTAAAAGGAACCTCTAGCTAGCCGACTCACTATAGGGATAATCGCCCTGAGCAAAGACC”, the binding signal in test [1] amounted to 0.752 ± 0.0728 log2FC; in test [2], 0.0674 ± 0.0711 log2FC.
The like results for “CTCGAGGATATCAAGATCTGGCCTCGGCTTTTTATTTGGAACCTCTAGCTAGCCGACTCACTATAGGGATAATCGCCCTGAGCAAAGACC” were, in that order, 2.91 ± 0.0833 log2FC and 0.188 ± 0.0912 log2FC.
In the case of “CTCGAGGATATCAAGATCTGGCCTCGGCGCGTGGTTAGGAACCTCTAGCTAGCCGACTCACTATAGGGATAATCGCCCTGAGCAAAGACC”, the binding signal was -0.958 ± 0.117 log2FC in test [1] and 0.357 ± 0.094 log2FC in test [2].

The record behind these values is publication doi:10.1101/2024.03.05.583629.
